According to PubChem BioAssay AID687042 (Broad Institute, 2013):
Calls of active or inactive are those of the source.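 The calls were made as follows: active = absorbance drop of 50% or more relative to neutral controls, with potency under twice the top valid dose; inactive = the rest, including effects in the opposite direction.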

The compounds below were run against Protein disulfide-isomerase A6 (Homo sapiens) (UniProt Q15084) (assay: ERp5 reductase inhibition, dose response, selectivity assay for PDI inhibitor project, biochemical, insulin aggregation, absorbance, dry powder, set 2 (AID 687042)). Details: ERp5 insulin reduction aggregation, absorbance 650 nm; series mostly up to 35 µM; activity, negative = inhibition: at the top concentration.
Protein disulfide-isomerase A6 (Homo sapiens), sequence (Q15084 whole entry, looked up): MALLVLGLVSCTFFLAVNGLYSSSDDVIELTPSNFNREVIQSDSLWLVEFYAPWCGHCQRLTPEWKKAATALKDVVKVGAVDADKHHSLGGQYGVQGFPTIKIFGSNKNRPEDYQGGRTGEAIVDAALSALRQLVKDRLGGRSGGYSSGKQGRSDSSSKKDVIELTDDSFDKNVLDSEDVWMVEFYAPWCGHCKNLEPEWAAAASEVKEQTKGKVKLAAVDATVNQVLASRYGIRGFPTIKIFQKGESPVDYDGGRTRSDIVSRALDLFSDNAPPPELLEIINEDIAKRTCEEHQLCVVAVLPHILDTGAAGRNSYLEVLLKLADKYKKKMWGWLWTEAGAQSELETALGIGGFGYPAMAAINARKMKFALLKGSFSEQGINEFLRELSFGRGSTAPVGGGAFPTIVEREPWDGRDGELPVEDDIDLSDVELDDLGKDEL

outcome, inactive:
CCOC(=O)C1(CCOc2ccccc2)CCN(Cc2ccc(O)c(Cl)c2)CC1

activity, negative = inhibition, inactive:
CCOC(=O)C1(CCOc2ccccc2)CCN(Cc2cccc(Cl)c2)CC1 6.28%
O=C(N1CCCC1)C1(CCOc2ccccc2)CCN(Cc2ccc(O)c(Cl)c2)CC1 0.652%
CCOC(=O)C1(CCOc2ccccc2)CCN(Cc2ccc3[nH]c(=O)oc3c2)CC1 2.69%
C/C1=C\[C@@H](O)C(C)(C)CCCC2(C)OC2C[C@@H]1OC(=O)c1ccc(O)cc1 (some centres undefined) 3.86%
CCNC(=O)C1(CCOc2ccccc2)CCN(Cc2ccc(O)c(Cl)c2)CC1 -0.667%
CCOC(=O)C1(CCOC)CCCN(Cc2ccc(Cl)cc2)C1 (centres undefined) -6.3%
CCOC(=O)C1(CCOc2ccccc2)CCN(Cc2ccc(O)cc2)CC1 -6.52%
O=C(NC1CCCC1)C1(CCOc2ccccc2)CCN(Cc2ccc(O)c(Cl)c2)CC1 2.7%
C=CCOc1ccc(CN2CCC(CCOc3ccccc3)(C(=O)NCC)CC2)cc1Cl -0.683%
CCOC(=O)C1(CCOc2ccccc2)CCN(C(=O)OC(C)(C)C)CC1 -7%
C=CCOc1ccc(CN2CCC(CCOc3ccccc3)(C(=O)OCC)CC2)cc1Cl 2.71%
C/C1=C\C[C@H](OC(=O)c2ccc(O)cc2)/C(C)=C/[C@@H](O)C(C)(C)CCC1 14.5%
CCOC(=O)C1(Cc2cccc(OC)c2)CCN(Cc2ccc(O)c(Cl)c2)CC1 5.81%
C=CCOc1ccc(CN2CCC(CCOc3ccccc3)(C(=O)O)CC2)cc1Cl 5.75%
CC(C)(C)OC(=O)C1(CCOc2ccccc2)CCN(Cc2ccc(O)c(Cl)c2)CC1 7.04%
CCOC(=O)C1(CCOc2ccccc2)CCN(C(=O)c2ccc(O)c(Cl)c2)CC1 7.26%
C=CCOc1ccc(CN2CCC(CCOc3ccccc3)(C(=O)N3CCCC3)CC2)cc1Cl 12.4%
CCOC(=O)C1CCN(C(=O)OC(C)(C)C)CC1 0.268%
CCOC(=O)C1(CCOc2ccccc2)CCN(Cc2ccc(OC)c(Cl)c2)CC1 -4.15%
CCN(C)C(=O)C1(CCOc2ccccc2)CCN(Cc2ccc(O)c(Cl)c2)CC1 4.18%
O=C(Nc1ccccc1)C1(CCOc2ccccc2)CCN(Cc2ccc(O)c(Cl)c2)CC1 -7.01%
CCOC(=O)C1(CCOC)CCN(Cc2ccc(O)c(Cl)c2)CC1 -4.25%
CCOC(=O)C1(CCOc2ccccc2)CCN(Cc2ccc(OC)cc2)CC1 -4.92%
C=CCOc1ccc(CN2CCC(CCOc3ccccc3)(C(=O)NC3CCCC3)CC2)cc1Cl 6.26%
C=CCOc1ccc(CN2CCC(CCOc3ccccc3)(C(=O)N(C)CC)CC2)cc1Cl 9.33%
CCOC(=O)C1(Cc2ccccc2)CCN(Cc2ccc(O)c(Cl)c2)CC1 -8.26%
CC(C)OC(=O)C1(CCOc2ccccc2)CCN(Cc2ccc(O)c(Cl)c2)CC1 2.23%
CCOC(=O)c1c(CN2CCN(CCO)CC2)n(-c2ccccc2)c2cc(Br)c(O)cc12 30.7%
